The record followed here is ChEMBL document CHEMBL3988442, “University of Dundee, Small-Polar-MMV Screening Library” (2021).

The campaign covered roughly 48,000 compounds. About 13,000 (27%) showed an effect of 50% or more. Some of the results follow.

In this experiment the test system is Wolbachia pipientis. Kind of experiment: Anti-Wolbachia Cell-Based Screen. The class given is functional. More on the design: scale not given: in the data most compounds retested in dose-response had high values. Particulars: 5 µM.
As for `CCN(CC)c1ccc(C(=O)N2C[C@@H]3CC[C@H](C2)N(CCOC)C3)cc1`, the “Percent Effect” value is 14.63%. Turning to `CCCNC(=O)Nc1cc2c(cc1SC)OCCO2`, the “Percent Effect” value was found to be 21.87%. In the case of `OC(CNCCn1cccn1)COc1ccc(F)cc1` (centres undefined), the “Percent Effect” value is recorded as 3.915%. Regarding `O=C(CS(=O)(=O)Cc1nnnn1C1CC1)NCC1CC1`, the “Percent Effect” value is listed as -6.472%. For the compound `Cc1nn(C)c2nc(N3CCCC3c3nccs3)sc12` (centres undefined), the “Percent Effect” value was 105.7%. `Cc1noc2ncnc(NC(CC(C)(C)C)c3cccnc3)c12` (centres undefined): the “Percent Effect” value was -8.396%. Regarding `CCN(Cc1cc(Br)ccc1F)C(=O)C(C)NC(N)=O` (centres undefined), the “Percent Effect” value was -3.713%. `COCCNC(=O)CN1CCN(c2nc3cc(C)ccc3o2)CC1`: the “Percent Effect” value was -13.48%. With `CC(=O)Nc1ccc(F)c(S(=O)(=O)NC(C)(C)C)c1`, the “Percent Effect” value was found to be -3.757%.

Turning to `O=C(c1ccsc1)N1CCc2c(nc(-c3ccncc3)[nH]c2=O)C1`, the “Percent Effect” value is on record as -0.2016%. Regarding `O=C(c1cnc2[nH]c(=O)[nH]c(=O)c2c1)N1CCCC1C1CCCCC1` (centres undefined), the “Percent Effect” value was found to be 5.907%. As to `O=C(NCCNc1ncccn1)NCCSC(F)(F)F`, the “Percent Effect” value was -9.16%. The value for `CN(CCNC(=O)Nc1nccs1)Cc1ccc(F)cc1` was 98.5%; that for `Cc1c(Cl)cc(C(=O)NCCc2ncnn2C)cc1Cl` was -11.54%; that for `CN(C)Cc1nnc(C2CCN(c3nccc(N)n3)CC2)n1C1CC1` was 9.294%. Turning to `O=C(C1SCCc2sccc21)N1CCN(C2CC2)C(=O)C1` (centres undefined), the “Percent Effect” value is given as -5.096%. As for `Cc1oncc1C(=O)N1CCC2(C1)CN(c1cccnc1)C(=O)CN2C` (centres undefined), the “Percent Effect” value is reported as -7.65%. Turning to `COc1cccc2c1OCC(C(=O)NC1CCN(S(C)(=O)=O)CC1)C2` (centres undefined), the “Percent Effect” value is on record as 11.83%. Regarding `COc1ccc(NC(=O)NCc2cccc(N(C)C)n2)c(Cl)c1`, the “Percent Effect” value is 3.933%. For the compound `O=C1CC2(CCN(CCCO)CC2)CN1Cc1ccc(F)c(F)c1`, the “Percent Effect” value stood at 111.9%. The value for `COc1ccc2c(CN3CCN(Cc4cccc(F)c4)CC3)n[nH]c2c1` was 2.522%.

For `Cc1cnc(CN2CCOC(CN(C)c3cccnn3)C2)cn1` (centres undefined), the “Percent Effect” value amounted to 10.01%. Take `Cc1ccc(CNCC2Cn3nncc3CO2)o1` (centres undefined): the “Percent Effect” value stood at 84.72%. Turning to `CCc1ccccc1C(=O)N1CCCC1CC(=O)c1cnn(C)c1` (centres undefined), the “Percent Effect” value is reported as 88.86%.

As to `OCCNc1cc(-c2ccncc2)ncn1`, the “Percent Effect” value came out at 123.3%. With `CSC1=Nc2c(cnn2-c2cccc(Cl)c2)C2=NCCCN12`, the “Percent Effect” value was 101.8%. The same measure for `Cn1cc(CN2CCn3cnc(COCC4CC4)c3C2)cn1.O=C(O)C(F)(F)F`: 8.69%; for `COCC1CN(C(=O)c2cccc(C)n2)Cc2nccn2C1.O=C(O)C(F)(F)F` (centres undefined): -3.838%; for `COC(=O)COc1nc(CC(C)C)c2c(c1C#N)CCCC2`: 13.1%. For `CNC(=O)N1CC[C@@H]2CN(CCc3cccc(OC)c3)S(=O)(=O)[C@@H]2CC1`, the “Percent Effect” value is on record as -2.748%. As to `COc1ccc2nc(CCNC(=O)c3cc(CC(C)C)no3)[nH]c2c1`, the “Percent Effect” value is 0.008091%.

Take `C=C(C)CN(CC)C(=O)c1cc(Cl)ccc1NS(C)(=O)=O`: the “Percent Effect” value was -12.97%. In the case of `Cc1cnn(-c2cccc(N3CCCCC3)n2)c1`, the “Percent Effect” value is on record as -2.755%.

Consider `Cc1cccc2c1nc(COCC(=O)O)n2-c1ccsc1`, for which the “Percent Effect” value amounted to 2.323%.

As for `CC(C)(C)c1cnc(CN2CCC(NC(=O)C3CCOCC3)CC2)o1`, the “Percent Effect” value was -13.41%. The value for `O=C(O)C(F)(F)F.O=C(O)C(F)(F)F.c1csc(CN2CCCn3cnc(CN4CCCC4)c3C2)c1` was -7.451%. `COc1ccccc1CN(C)C(=O)c1cc(CN2CCC(O)CC2)on1`: the “Percent Effect” value is -15.1%. `CN1CCC(N2CCN(C(C(=O)O)c3cccc4c3OCC4)CC2)CC1` (centres undefined): the “Percent Effect” value is on record as -2.868%. `Cc1cc2ccccc2n1CCC(=O)N1CCC[C@H]1C(N)=O`: the “Percent Effect” value is on record as -2.793%.

For `CNC(=O)C1CCCN(C(=O)C2CCC2)C1` (centres undefined), the “Percent Effect” value is listed as -10.43%. As for `CC(=O)Nc1sc2c(c1C(=O)O)CCc1ccccc1-2`, the “Percent Effect” value was 112.1%. With `Cc1cc(C(F)(F)F)cc(=O)n1Cc1nc(C(C)C)no1`, the “Percent Effect” value is 99.71%. `CCN(CC)C(=O)CCNc1cncc(-n2nc(C)cc2C)n1`: the “Percent Effect” value is reported as -4.875%. The value for `CCCn1cnnc1CNC1CCCC1` was -7.935%; that for `CCN(Cc1ccoc1)C(=O)Nc1ccccc1CN(C)C(C)=O` was -2.695%; that for `O=C(Cc1ccc2c(c1)CCCC2)N[C@@H]1CC[C@@H](n2ccnc2)[C@@H]1O` was 128.7%.

As to `CC(C)c1noc(C(C)N2CCN(Cc3noc(C4CC4)n3)CC2)n1` (centres undefined), the “Percent Effect” value was 18.72%.

As to `Cc1ccc(CN2CCC3(CC2)CN(C(=O)c2cnccn2)CCO3)o1.O=C(O)C(F)(F)F`, the “Percent Effect” value came out at 98.59%.

As for `Cc1csc2c(=O)n(CCSc3cnn[nH]3)cnc12`, the “Percent Effect” value stood at 116%.
